Assay outcomes: PubChem BioAssay, several laboratories
CYP2C9 activ: CYP2C9 (human) activation; 1.4% of 96,000 active; activation factor at 5 µM; P11712; AID 1024; recombinant CYP2C9, luciferin-H conversion, luminescence; hits give high values; factor 1 = untreated enzyme, 0 = blocked;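 active = activation factor of 2 or more for CYP2C9 at a 5 µM dose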
CYP2C19 act: increases human CYP2C19 enzyme activity; P33261; 96,000 tested, under 10 active; activation factor at 5 µM; recombinant CYP2C19, luciferin-H EGE luminescence; hits give high values; 0 = fully inhibited enzyme, 1 = untreated enzyme;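 active = activation factor of at least 2 at 5 µM in the primary screen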
Target sequence (P33261 whole entry, looked up): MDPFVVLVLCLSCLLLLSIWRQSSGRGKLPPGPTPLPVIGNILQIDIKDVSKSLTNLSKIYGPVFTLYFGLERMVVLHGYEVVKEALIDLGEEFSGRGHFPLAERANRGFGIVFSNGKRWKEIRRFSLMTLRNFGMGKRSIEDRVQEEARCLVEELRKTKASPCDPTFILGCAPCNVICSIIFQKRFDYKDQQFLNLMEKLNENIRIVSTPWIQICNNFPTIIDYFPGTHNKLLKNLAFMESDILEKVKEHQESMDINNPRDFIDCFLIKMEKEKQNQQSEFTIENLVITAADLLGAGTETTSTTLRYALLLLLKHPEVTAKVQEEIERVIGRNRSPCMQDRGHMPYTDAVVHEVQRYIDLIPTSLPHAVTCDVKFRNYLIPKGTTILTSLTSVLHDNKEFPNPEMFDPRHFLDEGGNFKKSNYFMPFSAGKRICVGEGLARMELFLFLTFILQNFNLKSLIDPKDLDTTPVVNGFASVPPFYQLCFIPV
CYP2C9 inh: inhibitors of human CYP2C9. CYP2C9 Supersomes, luciferin-H conversion, luminescence. AID 777. 20% of 96,000 active. P11712. inhibition, % at 5 µM;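 active = blocking of liver enzyme CYP2C9 beyond about 50% at 5 µM, limit read from the data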
CYP2C19 inhib: inhibitors of human CYP2C19; P33261; CYP2C19 Supersomes, luciferin-H EGE luminescence, 30 min; inhibition, % at 5 µM; 21% of 96,000 active; AID 778;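 active = CYP2C19 inhibition above a set limit at 5 µM in the primary screen, cut at about 50% in these data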
Measles CPE: protection of cells from measles virus | Measles virus-infected cells, CPE protection, absorbance | protection (pct of control), % at 4 µM | 1.5% of 140,000 active; in the data active = protection mostly above about 24%, no sharp cut-off; inactive = mostly below about 26%
Each line names hits and unclear results; the compound was inactive in the other large screens. Most compounds without a hit are left out; they make up all but 22% or so of the library.

CCOC(=O)c1ccc(NC(=O)NC2CC3CCC(C2)N3Cc2nnnn2C(C)(C)C)cc1 (centres undefined)	none
Cn1c(C(=O)N2CCCC(C(=O)NCCCSC3CCCCC3)C2)cc2sccc21 (centres undefined)	CYP2C9 inh 82
CC1=C(C(=O)Nc2ccccc2)C(c2ccncc2)C(C#N)=C(SCC(=O)Nc2ccccc2)N1 (centres undefined)	CYP2C9 inh 80, CYP2C19 inhib 84
COc1ccc(CC(=O)Nc2cc(C)on2)cc1	none
COc1ccc(N2CC(C(=O)Nc3nnc(SCC(=O)c4ccccc4)s3)CC2=O)cc1 (centres undefined)	none (no result: CYP2C9 activ, CYP2C19 act, CYP2C9 inh, CYP2C19 inhib)
CC(=O)c1ccc(NC(=O)C(C)OC(=O)c2ccc(NS(=O)(=O)c3ccc(F)c(F)c3)cc2)cc1 (centres undefined)	none (no result: CYP2C9 activ, CYP2C19 act, CYP2C9 inh, CYP2C19 inhib)
Cc1ccc(S(=O)(=O)/C(C#N)=C/c2c(N3CCC(C(N)=O)CC3)nc3c(C)cccn3c2=O)cc1	CYP2C9 inh 80
COc1cccc(NC(=O)c2cccnc2)c1	none
Nn1c(SCC(=O)N2CCCCC2)nnc1-c1ccncc1	none
Cc1onc(-c2ccccc2)c1C(=O)n1nnc2ccccc21	CYP2C9 inh 55.7
O=C(NCCCc1ccccc1)c1cnc2n(c1=O)CCS2	CYP2C19 inhib 83
CC(C)(C)NC(=O)C(c1ccccc1F)N(Cc1ccco1)C(=O)c1csnn1 (centres undefined)	none
O=S(=O)(Nc1ccc(O)c(Sc2nc3ccccc3s2)c1)c1ccc(Cl)cc1	none
O=C(c1ccc2c(c1)OCO2)N1CCN=C1SCc1cccnc1	CYP2C9 inh 67, CYP2C19 inhib 76
CCOc1c2ccc(C(=O)NCc3ccc4c(c3)OCO4)cc2nn1CC	none
CC(C)(C)c1ccc(C(=O)CCCSC2=C(C#N)C(c3ccco3)C3=C(CCCC3=O)N2)cc1 (centres undefined)	CYP2C9 inh 67
Cc1nccn1-c1ncnc2sc3c(c12)CCCC3	none
O=c1oc(-c2ccc(F)cc2)nc2ccsc12	none
CCOC(=O)c1[nH]c2ccccc2c1NC(=O)CC	none
Cc1snc(S(=O)(=O)/C(C#N)=N\Nc2ccccc2)c1C#N	CYP2C9 inh 92
COc1cccc2c(=O)n(CC(=O)Nc3cccc(F)c3)ccc12	none
O=C(COC(=O)c1ccc2ccccc2c1)NCCCc1ccccc1	none (no result: CYP2C9 activ, CYP2C19 act, CYP2C9 inh, CYP2C19 inhib)
CCOC(=O)c1c(NC(=O)CSc2nc3ccccc3c(=O)n2-c2ccc(F)cc2)sc(C(C)=O)c1C	Measles CPE 33 (no result: CYP2C9 activ, CYP2C19 act, CYP2C9 inh, CYP2C19 inhib)
Cc1ccc(S(=O)(=O)/C(C#N)=C/c2c(N3CCC(C(N)=O)CC3)nc3ccccn3c2=O)cc1	CYP2C9 inh 92
Cn1c(Cl)c(/C=N/OC(=O)c2ccc(Cl)cc2)c2ccccc21	CYP2C9 activ 2.1
COc1cc(-c2nc(S(=O)(=O)c3ccccc3)c(N3CCOCC3)o2)cc(OC)c1OC	CYP2C9 inh 89, CYP2C19 inhib 55
O=S(=O)(NC1CCCC1)c1cccc(S(=O)(=O)N2CCC(n3nnc4ccccc43)CC2)c1	CYP2C9 inh 72, CYP2C19 inhib 75
Cc1cc(C)n(C2CCCCC2OC(=O)c2ccccc2)n1 (centres undefined)	CYP2C19 inhib 53
COc1ccccc1C(=O)COC(=O)c1ccccc1OCC(=O)Nc1ccc(SC(F)F)cc1	none (no result: CYP2C9 activ, CYP2C19 act, CYP2C9 inh, CYP2C19 inhib)
CCC(C)(C)NC(=O)C(c1ccc(OC)cc1)N(Cc1ccco1)C(=O)CCC(=O)Nc1cc(C)on1 (centres undefined)	none (no result: CYP2C9 activ, CYP2C19 act, CYP2C9 inh, CYP2C19 inhib)
COc1ccc(OCC(=O)Nc2cccc(-c3nc4ccccc4[nH]3)c2)cc1	CYP2C9 inh 94, CYP2C19 inhib 65
COc1ccc(C(=O)NCCC2=CCCCC2)cc1	none (no result: CYP2C9 activ, CYP2C19 act, CYP2C9 inh, CYP2C19 inhib)
Cc1cc(C(=O)CN2C(=O)NC3(CCCc4ccccc43)C2=O)c(C)n1Cc1ccco1 (centres undefined)	CYP2C9 inh 74
CNc1cc(-n2nc(C)cc2-c2ccccc2)ncn1	CYP2C19 inhib 61
Cc1ccsc1C(=O)N(c1nc2ccccc2s1)c1c(C)cccc1C	none
Cc1ccc(CNc2oc(-c3ccco3)nc2S(=O)(=O)c2ccccc2)cc1	none (no result: CYP2C9 activ, CYP2C19 act, CYP2C9 inh, CYP2C19 inhib)
CC(C)C(NC(=O)c1ccc(F)cc1)C(=O)OCC(=O)N1CC(=O)Nc2ccccc21 (centres undefined)	none (no result: CYP2C9 activ, CYP2C19 act, CYP2C9 inh, CYP2C19 inhib)
CCCC(=O)OCC(=O)Nc1ccc(OC(F)F)cc1	CYP2C19 inhib 59.2
CCCC(=O)NC(c1ccco1)c1c(O)ccc2ccccc12 (centres undefined)	CYP2C9 inh 90.5, CYP2C19 inhib 97.3
